Screening results: PubChem BioAssay, several laboratories
Most compounds without a hit are left out; they make up all but 4.8% or so of the library.
tim23-1 inh – growth inhibitors of tim23-1 mutant yeast, primary screen, luminescence, uHTS | 330,000 tested, 1.3% active | inhibition, % at 20 µM | S. cerevisiae tim23-1 growth, BacTiter-Glo luminescence, 24 h;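 active means growth inhibition of the mutant yeast at or above 50%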;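 further: temperature-sensitive mutant grown at 25 °C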
TIM10 inh – growth inhibitors of isogenic TIM10 control yeast, primary screen, counter-screen for tim10-1 yeast inhibitor project, luminescence, uHTS | S. cerevisiae TIM10 strain growth, BacTiter-Glo luminescence, 24 h | AID 463195, 2010 | 330,000 tested, 1.4% active | inhibition, % at 10 µM;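 active means inhibition of 40% or more at the single tested concentration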;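 further: wild-type TIM10 isogenic control strain grown at permissive 25 °C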
tim10-1 inh – growth inhibitors of tim10-1 mutant yeast, primary screen, luminescence, uHTS; inhibition, % at 20 µM; 330,000 tested, 2.2% active; S. cerevisiae tim10-1 ts strain growth, BacTiter-Glo, 24 h;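 active means inhibition of at least 40%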;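 further: mutant grown at 25 °C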
SKKanGAS inh – S. pyogenes SKKanGAS growth inhibitors in kanamycin, primary screen, streptokinase expression inhibitor project, SKKanGAS strain, BacTiter-Glo luminescence. 6 h. inhibition, % at 7.5 µM. 300,000 tested, 1.3% active;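 active means mean replicate score, as percent of positive control median, at least 50; inconclusive means mean below 50 but one replicate at or above 50; inactive means mean and every replicate below 50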;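 further: strain carries kanamycin resistance gene driven by streptokinase promoter and grows in 40 µg/ml kanamycin; loss of luminescence reflects streptokinase promoter inhibition or plain growth inhibition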
PfHsp90 yeast 2 – growth inhibition of PfHsp90-expressing yeast, primary screen, antimalarial PfHsp90 inhibitor project, S. cerevisiae, BacTiter-Glo luminescence, single point, set 2; BacTiter-Glo ATP, 48 h; yeast lacking PDR1 and PDR3 efflux regulators; AID 504621, 2011; inhibition, % at 9.4 µM; 310,000 tested, 0.32% active;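 active means every replicate shows inhibition above about 80%, whatever the replicate mean, limit read from the data; inconclusive means mean inhibition reaches the set limit but some replicate falls short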
NALP1 yeast inh – NALP1 inflammasome inhibitors in reconstituted yeast, colorimetric, S. cerevisiae, triplicate retest. S. cerevisiae NALP1/ASC/caspase-1 growth, X-gal OD620, 72 h. inhibition, % at 10 µM. 280,000 tested, 0.61% active. AID 2071, 2009; in the data active means inhibition mostly above about 24%, no sharp cut-off; inactive means mostly below about 32%
tim23-1 conf – tim23-1 mutant yeast growth inhibitors, confirmation, luminescence, single concentration; shares compounds with tim23-1 inh; S. cerevisiae tim23-1 growth, BacTiter-Glo luminescence, 24 h; inhibition, % at 20 µM; 4,400 tested, 83% active; AID 463218, 2010;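 active means inhibition above about 39% in either of two replicate wells at 20 µM, limit read from the data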;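 further: temperature-sensitive tim23-1 mutant grown at 25 °C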
A number is an active result; – = inactive; ? = inconclusive; · = no result given.

SMILES	tim23-1 inh	TIM10 inh	tim10-1 inh	SKKanGAS inh	PfHsp90 yeast 2	NALP1 yeast inh	tim23-1 conf
CCc1nnc(NC(=O)CN2CCN(c3nc(-c4ccccc4)cs3)CC2)s1	50.0	–	–	–	–	–	41.3
Nc1ncn(C23CC4CC(CC(C4)C2)C3)n1	–	–	–	–	–	–	·
O=C(Nc1ccc(C(=O)N2CCN(c3ccccc3F)CC2)cc1)C1=CSCCO1	52.5	–	–	–	–	–	42.2
O=C(COc1ccc(Br)cc1)NCCNC(=O)c1cccnc1	–	–	–	–	–	–	·
CCN(C[C@H]1N[C@@](Cc2ccccc2)(C(=O)OC)[C@H]2C(=O)N(Cc3ccccc3)C(=O)[C@@H]12)S(=O)(=O)c1ccc(C(F)(F)F)cc1	–	–	–	·	–	·	·
Cc1noc(C)c1CSc1nc2ccccc2c(=O)n1-c1ccccc1	52	–	–	–	–	–	45
Oc1c(Cl)cc(Cl)cc1CNc1ccccn1	52	–	–	–	–	–	49
CNc1oc(-c2ccc(Cl)cc2)nc1C#N	–	–	–	–	–	–	·
CN(C(=O)CSc1cc(C(=O)c2nccn2C)c2ccccc2n1)c1ccccc1	50	–	–	–	–	·	41
CC1CCc2c(c3ccccc3n2C(=O)CCl)C1 (stereo unspecified)	69	–	–	–	–	–	56
COc1ccc(C2CC(c3ccc(Br)cc3)=NN2C(=O)CCC(=O)O)cc1OC (stereo unspecified)	96	–	–	–	–	–	–
CCCCNc1c(-c2cccc(SC3CCCCC3)c2)nc2ccc(Cl)cn12	–	–	–	–	–	·	·
CC1CCCCC1NC(=S)NC(=O)c1cccs1 (stereo unspecified)	51.8	–	–	–	–	·	53.9
CCC(=O)NC(C)c1cc(Cl)c2cccnc2c1O (stereo unspecified)	55	–	–	·	–	·	58
Cc1cc([N+](=O)[O-])nn1CC(=O)Nc1nccs1	–	–	–	–	–	–	·
C=CCOc1ccc(/C=C2\SC(=S)N(NS(=O)(=O)c3ccccc3)C2=O)cc1	60	–	–	–	–	–	56
COc1cccc(NC(=O)COC(=O)CC2CC3CCC2C3)c1 (stereo unspecified)	56	–	–	·	–	·	41
NC(=O)CSc1nnc(COc2ccc3ccccc3c2)o1	–	–	–	–	–	–	·
O=C(Nc1ccc(S(=O)(=O)Nc2cnc3ccccc3n2)cc1)c1ccc(Cl)cc1Cl	–	–	–	–	·	·	·
CCC(=O)N(C)/C=C1\Sc2ccccc2C1=O	53	–	–	–	–	–	–
Cc1cc(C)c[n+](C2=C([O-])c3ccccc3C(=O)/C2=N\S(=O)(=O)c2cccs2)c1	–	–	–	?	–	–	·
Cc1cc(NS(=O)(=O)c2ccc(NC(=O)CSc3nc4sc(C(=O)O)c(C)c4c(=O)[nH]3)cc2)no1	–	–	–	–	–	–	·
CC1CC1C(=O)Nc1nc(-c2ccccc2)cs1 (stereo unspecified)	53	–	–	–	–	–	47
c1ccc(N=Nc2cn[nH]c2-c2ccco2)cc1	51.3	–	–	–	–	–	47.1
CSc1nc2nccc(-c3ccc(Cl)cc3)n2n1	–	–	–	–	–	–	·
SMILES	tim23-1 inh	TIM10 inh	tim10-1 inh	SKKanGAS inh	PfHsp90 yeast 2	NALP1 yeast inh	tim23-1 conf
OC[C@@H]1[C@@H](c2ccc(Cl)cc2)C(c2ccccc2)=NN1c1ccccc1	53	–	–	·	–	·	–
COc1ccc(C(=O)Oc2ccc(F)cc2C(=O)/C=C/c2ccc(OC)c(OC)c2)cc1	–	–	–	–	–	–	·
CC(C)C(=O)NC(c1cccc([N+](=O)[O-])c1)c1c(O)ccc2ccccc12 (stereo unspecified)	–	–	–	–	–	–	·
CCOC(=O)NNc1ccc2nonc2c1[N+](=O)[O-]	56	–	–	–	–	–	69
CCCC(=O)NC(c1cccs1)c1cc(Cl)c2cccnc2c1O (stereo unspecified)	56	–	–	·	120	–	69
NNC(=O)c1[nH]c2ccc(Br)cc2c1-c1ccccc1	53	–	–	–	–	–	50
O=C(/C=C/c1ccccc1)N1CCOCC1	–	–	–	–	–	–	·
COC(=O)c1cc(C(=O)NCC2CCCCC2)cc([N+](=O)[O-])c1	–	–	–	–	–	–	·
CCC(=O)Nc1c(-c2ccccc2Cl)c(=O)c2ccccc2n1C	–	–	–	–	–	–	·
C/C(=N\NC(=O)c1cccc(Br)c1)c1ccccn1	52	–	–	110	–	–	–
O=C(c1cccnc1)C1Cc2ccccc2C1=O (stereo unspecified)	53.7	–	–	–	–	–	52.5
O=C(Nc1ccc2ccccc2c1)c1ccc(Br)o1	56	–	–	–	–	–	52
O=C(O)C1CC(=O)N(Cc2ccccc2)C1 (stereo unspecified)	–	–	–	–	·	–	·
COc1cnc(-c2ccccc2)nc1Oc1cccc(C)c1	–	–	–	–	–	–	·
NC(=O)CCC(NS(=O)(=O)c1ccc(Cl)cc1)C(=O)NCc1ccc(Cl)cc1 (stereo unspecified)	–	–	–	–	–	–	·
O=C(O)c1ccc(S(=O)(=O)NC2CCCc3ccccc32)cc1 (stereo unspecified)	–	–	–	–	–	–	·
CN1/C(=C\C(=O)c2ccccc2Cl)c2ccccc2CC1(C)C	–	–	–	–	–	–	·
COC(=O)N/N=C/c1ccc(-c2cc(Cl)cc(Cl)c2)o1	57	–	–	–	–	–	62
CCC(=O)NC(c1ccc(C)cc1)c1cc(Cl)c2cccnc2c1O (stereo unspecified)	54	–	–	·	–	·	58
CN1CCN(C(c2ccc(Br)cc2)c2cc(Cl)c3cccnc3c2O)CC1 (stereo unspecified)	66	–	–	69	107	–	77
COc1ccc(CC(=O)O/N=C(\N)Cc2ccc(OC)cc2)cc1	–	–	–	–	–	–	·
COc1cc2sc3cc(NCc4ccc(C)o4)ccc3c(=O)c2cc1OC	58	–	–	·	·	·	72
CCCOc1ccc2ccccc2c1/C=C1\SC(=O)NC1=O	55	–	–	–	105	–	51
Cc1ccc(C(=O)N/N=C/c2cc(Br)ccc2O)cn1	63	–	–	69	–	–	52
O=C(NC1CCN(Cc2ccccc2)CC1)c1ccccc1Cl	–	–	–	–	–	–	·
